Measurements: ChEMBL document CHEMBL3988442, “University of Dundee, Small-Polar-MMV Screening Library” (2021)
Hit rate of the full screen: of about 48,000 compounds, about 13,000 (27%) showed an effect of 50% or more. Some of the results follow.

test system: Wolbachia pipientis; experiment: Anti-Wolbachia Cell-Based Screen; type: functional; design: scale not given: in the data most compounds retested in dose-response had high values; conditions: 5 µM

Row | Structure (SMILES) | Percent Effect [%]
1 | O=C(O)C(F)(F)F.O=C(c1ccco1)N1CCCC2(CN(Cc3ccsc3)CCO2)C1 (stereo not given) | 0.02281
2 | Cc1noc(CCNS(=O)(=O)N2CCCC2c2ccco2)n1 (stereo not given) | -8.363
3 | COC(=O)CN1CC(c2nc(Cc3ccccc3)no2)C1.O=C(O)C(=O)O | -2.345
4 | Cc1ccc(-c2ncc(C(=O)N3CCC[C@H](N)C3)c(O)n2)cc1 | 4.793
5 | CCc1ccc2nc(C)cc(C(=O)NC3CCCCNC3=O)c2c1 (stereo not given) | -55.41
6 | CCc1ccc(CN(C)C(=O)c2ccc(CSc3nnc[nH]3)o2)nc1 | -27.23
7 | CCC(=O)N1CCCC(c2nc(N(C)C)ncc2-c2ccc(F)cc2)C1 (stereo not given) | 103.1
8 | O=C(NCCOc1ccc2c(c1)OCO2)C1CC(=O)N(C2CC2)C1 (stereo not given) | 106.6
9 | Cc1oc(C(=O)O)cc1S(=O)(=O)Nc1cc(F)ccc1F | 110.8
10 | COCCCN1CCCN(C(C)C(=O)Nc2cccc(I)c2)CC1 (stereo not given) | 23.62
11 | O=C1COc2ccc(S(=O)(=O)NCc3ccccc3)c3c2N1CCC3 | -7.83
12 | COc1ccccc1OC1CN(C(=O)c2c(C)nc3ccc(C)cn23)C1 | -16.35
13 | Cc1csc(CNC(=O)NCC2(c3ccc4c(c3)OCO4)CC2)n1 | 126.6
14 | Cc1cnn(CC2CCCCN2Cc2noc(C3CC3)n2)c1 (stereo not given) | 11.5
15 | N[C@@H]1CC[C@@H](NC(=O)c2ccccc2OC(F)(F)C(F)F)C1 | 3.993
16 | COc1cccc(-c2ncc3c(n2)N(C)CCN(CCN(C)C)C3=O)c1 | 82.33
17 | CCNc1nc(C)c(C(=O)N2CCC(C(O)Cc3ccccc3)CC2)s1 (stereo not given) | 94.25
18 | O=C(C1CC=CC1)N1CCC2(CCC(=O)N2Cc2cccc(F)c2)CC1 | -0.5854
19 | Cc1cc(CN2CCC(CNC(=O)CN3CCCCCC3)C2)[nH]n1 (stereo not given) | 4.399
20 | CN(Cc1ccc(F)cc1F)CC(C)(CO)CO | -8.016
21 | O=C(O)c1ccc(CCNC(=O)C2(O)Cc3ccccc3C2)cc1 | 0.991
22 | N#Cc1ccc(CSCCN2CCOCC2)cc1 | -1.754
23 | CCN(CC)C(=O)N1CCN(Cc2cnc(C)nc2)[C@H]2CS(=O)(=O)C[C@H]21 | 94.21
24 | O=S1(=O)CCC(c2nnc(-c3cnc4onc(C5CCCC5)c4c3)o2)C1 (stereo not given) | -3.167
25 | CN1C(=O)CC(c2ccccc2)C12CCN(C(=O)c1ccc[nH]1)CC2 (stereo not given) | -3.808

Row | Structure (SMILES) | Percent Effect [%]
26 | CC(C)N(C)C[C@H]1OC[C@@H]2CCN(Cc3cccc(C#N)c3)C[C@@H]21.O=C(O)C(F)(F)F.O=C(O)C(F)(F)F | 7.862
27 | Cc1ccc(-c2nc(CN3CCn4c(nnc4C4CC4)C3)co2)cc1 | -3.724
28 | CCS(=O)(=O)N1C[C@@H](OCc2cccnc2)[C@H]2OCCC[C@H]21.O=C(O)C(F)(F)F | -26.44
29 | CCN1CC(C(=O)NCc2ccccc2-n2cccn2)CC1=O (stereo not given) | 3.983
30 | CC(C)n1cnc2c(N3CCCC3)nc(C3CCNCC3)cc21.Cl.Cl | -3.823
31 | CC1CCCCN1c1nc2c(c(=O)[nH]1)CCN(Cc1ccccc1O)C2 (stereo not given) | 110.1
32 | CN(C)S(=O)(=O)Nc1ccc(-n2nccc2C(F)(F)F)cc1 | -20.66
33 | O=C(c1cnc(-c2ccccc2)nc1)N1CCOC2(CCCC2)C1 | -7.447
34 | O=C(O)C(F)(F)F.O=S(=O)(N[C@@H]1CCO[C@]2(CCN(CC3CCOCC3)C2)C1)C1CC1 | -3.129
35 | Cc1nc2sccn2c1CN(CCCN(C)C)Cc1ccco1.O=C(O)CC(O)(CC(=O)O)C(=O)O | 131.3
36 | CS(=O)(=O)NCc1cncc2c1CCN(C(=O)N1CCCC1)C2.Cl | 112.8
37 | O=C(c1ccc2[nH]nnc2c1)N1C[C@H](O)[C@]2(CCCO2)C1 | 107.9
38 | Cc1ccc(CN(C)C(=O)CN2CCc3ccccc3C2)o1 | 87.7
39 | Nc1cc(C(=O)N2CCCC3(C=Cc4ccccc4O3)CC2)ccn1 (stereo not given) | -15.12
40 | CC(C)(C)CN1Cc2cc3c(cc2NCCC1=O)OCO3 | 93.04
41 | O=C(O)C(F)(F)F.O=S(=O)(C1CC1)N1CC[C@H](OCC2CC2)[C@@H]1Cc1cccnc1 | -0.6171
42 | CCS(=O)(=O)NC[C@]12COC[C@H]1CN(Cc1sccc1C)C2.O=C(O)C(F)(F)F | -13.08
43 | COC(=O)C1CCN(CC2(c3ccc(C)cn3)CCNCC2)CC1 | -5.791
44 | COCCn1/c(=N\C(=O)CN(C)S(C)(=O)=O)sc2cc(OC)ccc21 | -16.36
45 | Cc1cccc(CNc2cncc(-n3cccn3)n2)c1 | 4.61
46 | Cc1cc(C(=O)N2CCC3(CC2)c2nc[nH]c2CCN3CC(C)C)no1 | -20.9
47 | O=C(Cn1nnn(-c2cccs2)c1=O)NCC1CCOC1 (stereo not given) | 8.767
48 | CC(=O)N1CCC(c2cccc(Oc3ccccc3)n2)CC1 | 144.2
49 | COc1cccc(CN2CCCCC2CN2CCOCC2)c1F (stereo not given) | 24.12
50 | CN1CCCC1c1nccnc1-c1ccc(C(=O)O)cc1 (stereo not given) | 141.8

Row | Structure (SMILES) | Percent Effect [%]
51 | Cc1n[nH]cc1CNCc1ccnc(OCC(F)(F)F)c1.Cl | -12.37
52 | CN(C(=O)CCC(F)(F)F)c1cccc2ncccc12 | 2.571
53 | CCOc1ccccc1C(=O)N1CC(=O)N(C2CCC2)CC(O)C1 (stereo not given) | 90.13
54 | O=C(c1cc2c([nH]c1=O)CCC2)N1CCCC1c1ccc(F)cc1 (stereo not given) | 20.74
55 | CCC1=N[C@@]2(CC[C@@H]3CN(CC4CC4)C[C@@H]32)C(=O)N1 | 9.591
56 | Cc1nc(CN(C)CC2CCCN2c2cccnn2)nc2ccccc12 (stereo not given) | 6.947
57 | COc1ccccc1OCc1cc(C(=O)N2CC(O)C2)n[nH]1 | -12.52
58 | COc1ccnc(N2CCN(Cc3ncc(C(C)(C)C)o3)CC2)n1 | 7.68
59 | Cc1nc(S(=O)(=O)NCCC(=O)NCc2ccc(C#N)cc2)cn1C | -22.12
60 | COc1ccc(N(Cc2ccco2)C(=O)C2CCOC2)cc1F (stereo not given) | -6.319
61 | O=S1(=O)NCC2(CCCN(Cc3ccccn3)C2)Oc2ncccc21 (stereo not given) | 140.3
62 | CCNC(=O)NCc1cccc(N2CC=CC2)c1 | -0.5505
63 | COCc1cc(N(C)Cc2ncnn2C)nc(C(C)(C)C)n1 | -13.36
64 | Cc1nc(CN2CCC3(CC2)CC(c2cccnc2)C(=O)N3C)cs1.O=C(O)C(F)(F)F.O=C(O)C(F)(F)F (stereo not given) | 114.5
65 | COCCCC1(CO)CCCN(C(=O)c2cnc(C3CC3)nc2)C1 (stereo not given) | -3.858
66 | O=C(NCCCn1cncn1)N1CCCC(N2CCCC2)C1 (stereo not given) | -12.43
67 | CN1CCN(CC2CC2)C(=O)c2cnc(N3CCOCC3)nc21 | 128
68 | CC(=O)N1CCC(N2CCOC[C@H]2c2nc(C(C)(C)C)c[nH]2)CC1 | -20.09
69 | CSc1nc2ncc3c(=O)n(CCN4CCCCC4)ccc3n2n1 | 124.9
70 | Cc1ccsc1CN1CCC2(CC1)CC(OCc1cccnc1)CO2.O=C(O)C(F)(F)F.O=C(O)C(F)(F)F (stereo not given) | 12.52
71 | Cc1ccc(N2CCCC(N(C)Cc3ccccn3)C2)nn1 (stereo not given) | 1.725
72 | Cc1cccc(-c2ccc(C(=O)NCC(C)(C)C(N)=O)c(=O)[nH]2)c1 | 6.298
73 | Cc1ccc(C)c(NC(=O)N2CCC3(CC2)NC(=O)CC3C(=O)O)c1 (stereo not given) | -4.672
74 | CNS(=O)(=O)c1cccc(C(C)NCc2ccco2)c1 (stereo not given) | -0.2197
75 | CC(O)CNc1nc(-c2cccnc2)nc2c1CCC2 (stereo not given) | -9.754

Row | Structure (SMILES) | Percent Effect [%]
76 | Cc1ccc(N2CCOC(C)(C(=O)N(C)C)C2)nn1 (stereo not given) | 160
77 | O=C1NCCCC12CCN(Cc1ccc(SC3CCCCC3)o1)C2 (stereo not given) | 4.336
78 | Cc1nn(CCO)cc1CN1CCC(C(C)N2CCCC2)CC1 (stereo not given) | 9.031
79 | O=C(NCCc1c[nH]cn1)c1ccc2c(c1)C(=O)N(C1CC1)C2=O | 25.9
80 | NC(=O)CCN1C(=O)CC(Cc2ccc(F)cc2)C1=O (stereo not given) | 3.459
81 | CSC(C)CCN1CCC(n2cc(C3CCCCC3)nn2)CC1 (stereo not given) | -13.53
82 | Cc1nonc1C1CCCN1CCC(=O)N1CCc2ccccc2C1 (stereo not given) | 3.529
83 | Nc1cc(C(=O)N2CCC3(CC2)Nc2ccccc2NC3=O)ccn1 | 3.743
84 | N#Cc1ccc(SCCCO)c(F)c1 | -3.443
85 | CC(=O)N1CCN(Cc2csc(-c3cnn(C)c3)n2)CC1 | -2.698
86 | Cn1cnc2c1CCN(CC(=O)N(Cc1ccccc1F)C1CC1)C2 | -0.08141
87 | CC(C)n1c(C2CCCN(CC(=O)NC3CC3)C2)nc2ccccc21 (stereo not given) | -1.015
88 | O=C(N[C@@H]1CC[C@@H](N2CCCC2)[C@@H]1O)c1cc2cccc(F)c2[nH]1 | 98.49
89 | CC(=O)Nc1ccc2c(c1)nc1n2[C@@H](CNCc2ccccc2)COC1 | -2.529
90 | C[C@H](c1ccc(Cl)cc1)n1c(C2CC2)n[nH]c1=O | -27.24
91 | Brc1cnc(NCCCOC2CCOCC2)nc1 | -7.222
92 | Cc1ccc(C(C)NC(=O)Cc2c(C)nc3c(c2C)c(=O)[nH]n3C)o1 (stereo not given) | -8.138
93 | Cc1ccc(N2CC[C@H]3O[C@H](C(=O)N4CCCCO4)CC[C@H]32)nn1.O=C(O)C(F)(F)F | 105.7
94 | CCn1c(CNC(=O)Nc2nc(C)c(C)o2)nc2ccccc21 | 89.34
95 | Cc1cccc(S(=O)(=O)N2C[C@@H]3C[C@@H](c4nnc(C)[nH]4)O[C@@H]3C2)c1 | 102.4
96 | COc1ccc(Cl)cc1C(=O)NCCNc1cnccn1 | 117.3
97 | CN1CCC2(CCCN(C(=O)c3cncn3C)C2)CC1.O=C(O)C(F)(F)F | -6.177
98 | Cc1nc(C)n(CC2CCCCN2Cc2cscn2)n1 (stereo not given) | 10.69
99 | COc1ccccc1CC(=O)N1CCC(NCc2cc[nH]c2)CC1 | 5.746
100 | CCc1ccc(C(=O)N2CCN(Cc3ccc(F)cc3)CC2)s1 | -10.91
